{"source": "ChEMBL document CHEMBL1157539", "about": "“Thousands of chemical starting points for antimalarial lead identification” (Nature, 2010)", "assay_type_in_all_cases": "functional", "key": {"Plasmodium falciparum [1]": {"system": "Plasmodium falciparum", "assay": "GSK_TCMDC: Inhibition of Plasmodium falciparum 3D7 in whole red blood cells, using parasite LDH activity as an index of growth. Test compounds present at 2uM"}, "Plasmodium falciparum [2]": {"system": "Plasmodium falciparum", "assay": "GSK_TCMDC: Inhibition of Plasmodium falciparum Dd2 in whole red blood cells, using parasite LDH activity as an index of growth. Test compounds present at 2uM"}, "HepG2": {"system": "HepG2", "assay": "GSK_TCMDC: Percent inhibition of human HepG2 cell line. Test compounds present at 10uM."}}}
{"molecule": "Cl.Nc1nc(N)c2c(ccc3c2cnn3S(=O)(=O)N2CCCC2)n1", "values": [{"measurement": "Inhibition", "setting": "Plasmodium falciparum [1]", "value": 93, "unit": "%"}, {"measurement": "Inhibition", "setting": "Plasmodium falciparum [2]", "value": 3, "unit": "%"}, {"measurement": "Inhibition", "setting": "HepG2", "value": 70, "unit": "%"}]}
{"molecule": "COc1cccc2c(NN=Cc3cccc(Cl)c3)ccnc12", "values": [{"measurement": "Inhibition", "setting": "Plasmodium falciparum [1]", "value": 100, "unit": "%"}, {"measurement": "Inhibition", "setting": "Plasmodium falciparum [2]", "value": 77, "unit": "%"}, {"measurement": "Inhibition", "setting": "HepG2", "value": 19, "unit": "%"}]}
{"molecule": "Cc1cccc2nc(-c3ccc(-c4ccc(NC(=O)CN5CCN(C)CC5)cc4)cc3)[nH]c12", "values": [{"measurement": "Inhibition", "setting": "Plasmodium falciparum [1]", "value": 100, "unit": "%"}, {"measurement": "Inhibition", "setting": "Plasmodium falciparum [2]", "value": 83, "unit": "%"}, {"measurement": "Inhibition", "setting": "HepG2", "value": 29, "unit": "%"}]}
{"molecule": "Cc1nnc2c(NC(=O)/C=C/c3ccc(OC(F)(F)F)cc3)cc3cc(Cl)ccc3n12", "values": [{"measurement": "Inhibition", "setting": "Plasmodium falciparum [1]", "value": 94, "unit": "%"}, {"measurement": "Inhibition", "setting": "Plasmodium falciparum [2]", "value": 99, "unit": "%"}, {"measurement": "Inhibition", "setting": "HepG2", "value": 19, "unit": "%"}]}
{"molecule": "O=C(NC1CC1)c1cnc(N2CCC(Oc3ccc(Cl)cc3)CC2)c(Cl)c1", "values": [{"measurement": "Inhibition", "setting": "Plasmodium falciparum [1]", "value": 86, "unit": "%"}, {"measurement": "Inhibition", "setting": "Plasmodium falciparum [2]", "value": 75, "unit": "%"}, {"measurement": "Inhibition", "setting": "HepG2", "value": 12, "unit": "%"}]}
{"molecule": "Cc1ccc2[nH]c3c(c2c1)CC(C(=O)NCCC(C)C)NC31CCN(Cc2ccccc2)CC1", "note": "(centres undefined)", "values": [{"measurement": "Inhibition", "setting": "Plasmodium falciparum [1]", "value": 95, "unit": "%"}, {"measurement": "Inhibition", "setting": "Plasmodium falciparum [2]", "value": 50, "unit": "%"}, {"measurement": "Inhibition", "setting": "HepG2", "value": 15, "unit": "%"}]}
{"molecule": "CC(=O)Nc1ccc(C(=O)Nc2cccc(-c3ccc(-c4nc5ccccc5[nH]4)s3)c2)cn1", "values": [{"measurement": "Inhibition", "setting": "Plasmodium falciparum [1]", "value": 100, "unit": "%"}, {"measurement": "Inhibition", "setting": "Plasmodium falciparum [2]", "value": 91, "unit": "%"}, {"measurement": "Inhibition", "setting": "HepG2", "value": 9, "unit": "%"}]}
{"molecule": "Cn1c(=O)c(-c2c(Cl)cccc2Cl)cc2cnc(Nc3ccc(N4CCOCC4)cc3)nc21", "values": [{"measurement": "Inhibition", "setting": "Plasmodium falciparum [1]", "value": 98, "unit": "%"}, {"measurement": "Inhibition", "setting": "Plasmodium falciparum [2]", "value": 97, "unit": "%"}, {"measurement": "Inhibition", "setting": "HepG2", "value": 64, "unit": "%"}]}
{"molecule": "COc1ccc(NC(=O)N2CCc3ccc(OCCN(C(C)C)C(C)C)cc32)cc1C(F)(F)F.O=C(O)C(F)(F)F", "values": [{"measurement": "Inhibition", "setting": "Plasmodium falciparum [1]", "value": 90, "unit": "%"}, {"measurement": "Inhibition", "setting": "Plasmodium falciparum [2]", "value": 6, "unit": "%"}, {"measurement": "Inhibition", "setting": "HepG2", "value": 0, "unit": "%"}]}
{"molecule": "CN1CCN(CC2(Nc3nccc(NCCc4cn(C)c5ccccc45)n3)CCCCC2)CC1", "values": [{"measurement": "Inhibition", "setting": "Plasmodium falciparum [1]", "value": 91, "unit": "%"}, {"measurement": "Inhibition", "setting": "Plasmodium falciparum [2]", "value": 41, "unit": "%"}, {"measurement": "Inhibition", "setting": "HepG2", "value": 67, "unit": "%"}]}
{"molecule": "COc1ccc(NC(=O)[C@H](Cc2ccccc2)Nc2cc(C)nc(NCCc3cccs3)n2)cc1.O=C(O)C(F)(F)F", "values": [{"measurement": "Inhibition", "setting": "Plasmodium falciparum [1]", "value": 100, "unit": "%"}, {"measurement": "Inhibition", "setting": "Plasmodium falciparum [2]", "value": 83, "unit": "%"}, {"measurement": "Inhibition", "setting": "HepG2", "value": 12, "unit": "%"}]}
{"molecule": "CNC(=O)C1Cc2c([nH]c3cc(Cl)ccc23)C2(CCN(CCc3ccccc3)CC2)N1", "note": "(centres undefined)", "values": [{"measurement": "Inhibition", "setting": "Plasmodium falciparum [1]", "value": 91, "unit": "%"}, {"measurement": "Inhibition", "setting": "Plasmodium falciparum [2]", "value": 3, "unit": "%"}, {"measurement": "Inhibition", "setting": "HepG2", "value": 14, "unit": "%"}]}
{"molecule": "C#CCOc1ccc(N2C(N)=NC(N)=NC2(C)C)cc1.Cl", "values": [{"measurement": "Inhibition", "setting": "Plasmodium falciparum [1]", "value": 94, "unit": "%"}, {"measurement": "Inhibition", "setting": "Plasmodium falciparum [2]", "value": 0, "unit": "%"}, {"measurement": "Inhibition", "setting": "HepG2", "value": 43, "unit": "%"}]}
{"molecule": "CN1CCN(CCCNc2ncc3c(-c4ccc(NC(=O)Nc5cc(C(F)(F)F)ccc5F)c(F)c4)nn(C)c3n2)CC1.O=C(O)C(F)(F)F", "values": [{"measurement": "Inhibition", "setting": "Plasmodium falciparum [1]", "value": 98, "unit": "%"}, {"measurement": "Inhibition", "setting": "Plasmodium falciparum [2]", "value": 94, "unit": "%"}, {"measurement": "Inhibition", "setting": "HepG2", "value": 100, "unit": "%"}]}
{"molecule": "CC(C)c1ccc(S(=O)(=O)Nc2cccc(CCN3CCC(N4CCCCC4)CC3)c2)cc1", "values": [{"measurement": "Inhibition", "setting": "Plasmodium falciparum [1]", "value": 100, "unit": "%"}, {"measurement": "Inhibition", "setting": "Plasmodium falciparum [2]", "value": 35, "unit": "%"}, {"measurement": "Inhibition", "setting": "HepG2", "value": 37, "unit": "%"}]}
{"molecule": "CCN(CC)CCN(Cc1ccc(-c2ccc(C(F)(F)F)cc2)cc1)C(=O)Cn1c(CCc2ccccc2F)nc(=O)c2ccccc21.O=C(O)C(O)C(O)C(=O)O", "values": [{"measurement": "Inhibition", "setting": "Plasmodium falciparum [1]", "value": 95, "unit": "%"}, {"measurement": "Inhibition", "setting": "Plasmodium falciparum [2]", "value": 54, "unit": "%"}, {"measurement": "Inhibition", "setting": "HepG2", "value": 39, "unit": "%"}]}
{"molecule": "N=C(N)c1ccc(Oc2ccc(C(=N)N)cc2)cc1.O=S(=O)(O)CCO", "values": [{"measurement": "Inhibition", "setting": "Plasmodium falciparum [1]", "value": 92, "unit": "%"}, {"measurement": "Inhibition", "setting": "Plasmodium falciparum [2]", "value": 85, "unit": "%"}, {"measurement": "Inhibition", "setting": "HepG2", "value": 18, "unit": "%"}]}
{"molecule": "CC1(C)CC(NC(=O)NC2CCN(Cc3ccccc3)CC2)CC(C)(CNC(=O)NC2CCN(Cc3ccccc3)CC2)C1", "note": "(centres undefined)", "values": [{"measurement": "Inhibition", "setting": "Plasmodium falciparum [1]", "value": 93, "unit": "%"}, {"measurement": "Inhibition", "setting": "Plasmodium falciparum [2]", "value": 2, "unit": "%"}, {"measurement": "Inhibition", "setting": "HepG2", "value": 10, "unit": "%"}]}
{"molecule": "Cc1ccc(Cn2c(N3CCC(C(=O)NCc4ccccn4)CC3)nc3ccccc32)cc1", "values": [{"measurement": "Inhibition", "setting": "Plasmodium falciparum [1]", "value": 100, "unit": "%"}, {"measurement": "Inhibition", "setting": "Plasmodium falciparum [2]", "value": 99, "unit": "%"}, {"measurement": "Inhibition", "setting": "HepG2", "value": 0, "unit": "%"}]}
{"molecule": "CN1CC[C@@H](Oc2cc(NC(=O)Nc3ccc(Cl)c(C(F)(F)F)c3)ccc2Cl)C1", "values": [{"measurement": "Inhibition", "setting": "Plasmodium falciparum [1]", "value": 100, "unit": "%"}, {"measurement": "Inhibition", "setting": "Plasmodium falciparum [2]", "value": 68, "unit": "%"}, {"measurement": "Inhibition", "setting": "HepG2", "value": 17, "unit": "%"}]}
{"molecule": "CCN1CCN(c2ccc(Nc3ccnc4ccc(Br)cc34)cc2)CC1", "values": [{"measurement": "Inhibition", "setting": "Plasmodium falciparum [1]", "value": 98, "unit": "%"}, {"measurement": "Inhibition", "setting": "Plasmodium falciparum [2]", "value": 86, "unit": "%"}, {"measurement": "Inhibition", "setting": "HepG2", "value": 37, "unit": "%"}]}
{"molecule": "O=C(NCCCCN1CCC(c2ccc(-c3ccco3)cc2)CC1)c1ccc(NC(=O)c2ccc(Cl)cc2)cc1", "values": [{"measurement": "Inhibition", "setting": "Plasmodium falciparum [1]", "value": 100, "unit": "%"}, {"measurement": "Inhibition", "setting": "Plasmodium falciparum [2]", "value": 97, "unit": "%"}, {"measurement": "Inhibition", "setting": "HepG2", "value": 26, "unit": "%"}]}
{"molecule": "N#Cc1cc(C(=O)c2cc(Br)ccc2O)cn(-c2cc(Cl)cc(Cl)c2)c1=O", "values": [{"measurement": "Inhibition", "setting": "Plasmodium falciparum [1]", "value": 98, "unit": "%"}, {"measurement": "Inhibition", "setting": "Plasmodium falciparum [2]", "value": 35, "unit": "%"}, {"measurement": "Inhibition", "setting": "HepG2", "value": 42, "unit": "%"}]}
{"molecule": "CCc1c[nH]c2c(N3CCCC3=O)cc(C(=O)N[C@@H](Cc3ccccc3)[C@H](O)CNC3CCCCC3)cc12.O=CO", "values": [{"measurement": "Inhibition", "setting": "Plasmodium falciparum [1]", "value": 100, "unit": "%"}, {"measurement": "Inhibition", "setting": "Plasmodium falciparum [2]", "value": 98, "unit": "%"}, {"measurement": "Inhibition", "setting": "HepG2", "value": 12, "unit": "%"}]}
{"molecule": "COCc1ccccc1C(=O)NCCOc1cc(C)cc(C)c1", "values": [{"measurement": "Inhibition", "setting": "Plasmodium falciparum [1]", "value": 96, "unit": "%"}, {"measurement": "Inhibition", "setting": "Plasmodium falciparum [2]", "value": 95, "unit": "%"}, {"measurement": "Inhibition", "setting": "HepG2", "value": 26, "unit": "%"}]}
{"molecule": "Cc1cc(N2CCC(NS(=O)(=O)c3ccc(F)cc3)CC2)nc(Nc2cccc(C#N)c2)n1.O=C(O)C(F)(F)F", "values": [{"measurement": "Inhibition", "setting": "Plasmodium falciparum [1]", "value": 97, "unit": "%"}, {"measurement": "Inhibition", "setting": "Plasmodium falciparum [2]", "value": 65, "unit": "%"}, {"measurement": "Inhibition", "setting": "HepG2", "value": 20, "unit": "%"}]}
{"molecule": "COc1cccc2[nH]c(NCCCNCc3cc(Br)cc(Br)c3)nc12", "values": [{"measurement": "Inhibition", "setting": "Plasmodium falciparum [1]", "value": 88, "unit": "%"}, {"measurement": "Inhibition", "setting": "Plasmodium falciparum [2]", "value": 2, "unit": "%"}, {"measurement": "Inhibition", "setting": "HepG2", "value": 5, "unit": "%"}]}
{"molecule": "Cc1ccc(Nc2nc(C)cc(NC3CC3)n2)cc1", "values": [{"measurement": "Inhibition", "setting": "Plasmodium falciparum [1]", "value": 97, "unit": "%"}, {"measurement": "Inhibition", "setting": "Plasmodium falciparum [2]", "value": 15, "unit": "%"}, {"measurement": "Inhibition", "setting": "HepG2", "value": 0, "unit": "%"}]}
